The values that follow come from PubChem BioAssay AID2451 (National Center for Advancing Translational Sciences (NCATS), 2010).

Out of some 290,000 compounds screened, about 2,100 (0.72%) were called active. Another 4% or so got no clear call; they are omitted. The entries come from a sample that favours actives as a whole. A number with no mark means an inactive call. The call rests on the fitted dose curve; in most records, active means well fitted inhibition curve with a large enough effect; inconclusive means small, poorly fitted or top-dose-only effect, or effect the other way; inactive means flat fitted curve, though single readings scatter.
On the % scale 0 is the no-effect control and ±100 the full control effect; potency means the concentration at half of the fitted maximal effect.

Chain of Fructose-bisphosphate aldolase (Giardia intestinalis (strain ATCC 50803 / WB clone C6)) (A8B2U2 whole entry, looked up): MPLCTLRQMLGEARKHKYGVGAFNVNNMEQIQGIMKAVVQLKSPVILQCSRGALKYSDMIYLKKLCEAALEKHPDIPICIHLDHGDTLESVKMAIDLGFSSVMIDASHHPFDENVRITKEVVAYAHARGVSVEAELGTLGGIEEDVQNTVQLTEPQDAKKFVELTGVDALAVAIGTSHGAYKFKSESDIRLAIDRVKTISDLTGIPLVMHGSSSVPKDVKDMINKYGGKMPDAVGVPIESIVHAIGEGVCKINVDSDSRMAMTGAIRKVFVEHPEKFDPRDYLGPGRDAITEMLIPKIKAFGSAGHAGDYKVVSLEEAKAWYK

The assay has as its target Fructose-bisphosphate aldolase (Giardia intestinalis (strain ATCC 50803 / WB clone C6)) (UniProt A8B2U2). In words: qHTS Assay for Inhibitors of Fructose-1,6-bisphosphate Aldolase from Giardia Lamblia. Further: nearly all actives have a fitted effect of over 55% in size. Conditions: purified Giardia FBPA; series mostly up to 59.6 µM; activity, negative = inhibition: at the top concentration. The source says: Assay Provider: Osnat Herzberg, University of Maryland
The objective of this project is to obtain compounds that inhibit Giardia lamblia growth. G. lamblia is a human pathogen which afflicts impoverished nations; it is the most common cause of outbreaks of diarrhea in the United States. During the course of our study of potential drug targets in Giardia, we have identified the Class II (Zn2+ functions in electrophilic catalysis) fructose-1,6-bisphosphate aldolase (FBPA) as an excellent candidate for drug targeting. FBPA is a key glycolytic pathway enzyme, essential for G. lamblia survival. The human FBPA belongs to the Class I aldolases, which have a different substrate binding site structure and a radically different catalytic mechanism (employing a lysine-Schiff base intermediate). Therefore, affinity-based or mechanism-based inhibitors of the Giardia FBPA are expected not to interfere with the catalytic function of the human FBPA.
A glyceraldehyde-3-phosphate dehydrogenase/triose phosphate isomerase/NAD/arsenate coupled assay was adapted to the 1536-well HTP format for use in the primary screen. This was done by coupling it to a diaphorase/resazurin/resorufin reaction that can be monitored by fluorescence (excitation, 544 nm; emission, 590 nm). Compounds identified in this screen will be further evaluated by coupling the glycerol-3-phosphate/triose phosphate isomerase/NADH assay to a phenazine methosulfate/tetranitroblue tetrazolium color reaction. False positives due to the dehydrogenases and diaphorase inhibition will be eliminated, and selectivity assay will triage inhibitors of mammalian triose phosphate isomerase and the Class I FBPA. G. lamblia FBPA inhibitors identified by the in vitro analyses will be examined for growth inhibition of Giardia trophozoites, and for cytotoxicity in human cells.
Step,Parameter,Value,Description
1,Enzyme reagent,2 uL,40 nM FBPA
2,Compound,23 nL,3.68 nM-57.5 uM final concentration
3,Time,10 min,RT Incubation
4,Substrate/detection Reagent,2 uL,Substrate + enzyme coupling system + AmpLite Red kit
5,Time,20 min,RT Incubation
6,Detector,525 nm/598 nm (Fluorescence),ViewLux Fluorescence Read (Read 1)
1,Medium-binding black solid-bottom Kalypsys plates. FRD or Kalypsys dispenser, 2 uL of FBPA enzyme. Bottle kept at 4C.
2,Compound Library (10 mM ,1:5 dilution). Pin-transferred for a [final] range of 3.68 nM-57.5 uM.
4,FRD or Kalypsys dispenser, 2 uL of reaction mixture. Bottle kept at 4C and covered in foil to protect from light.
6,ViewLux Protocol 1194; Excitation filter wheel A (525/20 Pol; BODIPY TMR FP), Emission filter wheel B (598/25 S; BODIPY TMR FP S).
Keywords: Fructose-bisphosphate aldolase, FBPA , Giardia lamblia , Giardia, HTS, Inhibitors
Take `O=C(CNC(=O)COc1ccccc1)NCCc1ccccn1`: the “activity, negative = inhibition” value was 5.88%. Turning to `Cc1ccc(C(=O)N2CC(=O)Nc3ccc(F)cc3C2c2ccc(F)cc2)cc1` (stereo unspecified), the “activity, negative = inhibition” value was 3.84%. On to `NS(=O)(=O)c1ccccc1NC(=O)c1c(O)c2ccccc2[nH]c1=O`, for which the “activity, negative = inhibition” value is -2.83%. Turning to `CCCCC(C(=O)NC(C)(C)C)N(Cc1ccccc1)C(=O)c1snc(C(N)=O)c1N` (stereo unspecified), the “activity, negative = inhibition” value is 3.79%.

`Cc1nc2ccc(NC(=S)N3CCC(C)CC3)cc2nc1C`: the Potency is 15.8 µM (active). For the molecule `CCN(CC)c1ccc([N+](=O)[O-])c2cccnc12`, the “activity, negative = inhibition” value is -27.5%. Consider `COCCCNC(=S)N1CCN(c2nc(-c3cccc(OC)c3)cs2)CC1`, for which the “activity, negative = inhibition” value is -13.5%. On to `CC(=O)c1nc2ccccc2n1Cc1ccccc1`, for which the “activity, negative = inhibition” value is -5.52%. Consider `CCN(CC)c1ccc(/C=N/Nc2nc(C)cc(=O)[nH]2)cc1`, for which the “activity, negative = inhibition” value is -1.27%. On to `Cc1ccc(/C=N/NC(=O)CNC(=O)COc2ccccc2)o1`, for which the “activity, negative = inhibition” value was -0.787%. For the molecule `CC1CCCN(S(=O)(=O)c2ccc(C(=O)Nc3nnc(-c4ccncc4)o3)cc2)C1` (stereo unspecified), the Potency is 7.06 µM (active).

Take `CSCc1nnc(NC(=O)c2ccc(S(=O)(=O)N3CCCCC3C)cc2)o1` (stereo unspecified): the “activity, negative = inhibition” value is -19.3%. For `O=C(NC(=S)N1CCCCC1c1cccnc1)c1ccccc1` (stereo unspecified), the “activity, negative = inhibition” value is -26.5%. As for `c1ccc(-c2ccc(OCCN3CCOCC3)cc2)cc1`, the “activity, negative = inhibition” value is -28.9%. With `CC(C)c1ccc(/C=C2\NC(=O)NC2=O)cc1`, the “activity, negative = inhibition” value was -2.07%. Take `COc1ccc2c(c1)C(=C(C#N)C#N)C(=O)N2CCc1ccccc1`: the Potency was 2.51 µM (active). `Cc1nc2ccc(NC(=O)N3CCC(c4ccccc4)C3)cc2nc1C` (stereo unspecified): the “activity, negative = inhibition” value is -21.7%. Take `CCOc1cc(C2/C(=C(/O)c3ccc(S(=O)(=O)N4CCCCC4)cc3)C(=O)C(=O)N2CCOC)ccc1O` (stereo unspecified): the “activity, negative = inhibition” value is 20.3%. Still for that read-out and setting: the figure for `CC1CCCCN1S(=O)(=O)c1ccc(C(=O)Nc2nnc(-c3cccs3)o2)cc1` (stereo unspecified) is 24.1%. Take `Cc1cccc(C(=O)NCCCN2CCCC2=O)c1`: the “activity, negative = inhibition” value was 0.332%.

For `O=CN1CCN(C(=O)c2ccc(Br)o2)CC1`, the “activity, negative = inhibition” value is 3.01%.

As for `Cc1cc(N=Nc2ccc3ccccc3c2)ccc1O`, the “activity, negative = inhibition” value was -0.276%. For `COc1ccc(C2=Nn3c(nnc3-c3ccccc3O)SC2)cc1`, the “activity, negative = inhibition” value is 5.11%. Take `Cc1[nH]c(C)c(S(=O)(=O)N2CCC(C)CC2)c1C(=O)N1CCCC1`: the “activity, negative = inhibition” value is 0.103%. On to `CCc1nc(NCCO)c(C#N)c2c1CCCC2`, for which the “activity, negative = inhibition” value is 4.66%. As to `COc1ccc(C(=O)NC(=S)N2CCCCC2c2cccnc2)cc1OC` (stereo unspecified), the Potency was 3.55 µM (active).

Take `CCN(CC)c1ccc2oc(=O)c(C)nc2c1`: the Potency was 2.51 µM (active). In the case of `O=C(Nc1nnc(-c2ccco2)o1)c1ccc(S(=O)(=O)N2CCOCC2)cc1`, the Potency was 17.7 µM (active). Take `Brc1ccccc1C1N=C(c2ccccc2)NO1` (stereo unspecified): the “activity, negative = inhibition” value is 6.11%.

Consider `CN1CCCc2cc(C#N)c(=O)[nH]c21`, for which the Potency is 9.98 µM (active). With `O=C(Nc1cccnc1Cl)c1cc(-c2ccccc2O)on1`, the “activity, negative = inhibition” value was 3.89%. As to `COc1ccc(CN2CCN(Cc3ccc(OC)c(OC)c3OC)CC2)cc1`, the Potency is 14.1 µM (active).

Take `COc1ccccc1N1CCN(Cc2ccc(OC)c3ccccc23)CC1`: the “activity, negative = inhibition” value is -12.6%. As to `Cc1cccc(C(=O)Nc2ccc(Oc3cnccn3)cc2)c1`, the “activity, negative = inhibition” value is -1.08%. With `C=CCc1cc(C)ccc1OCCCn1ccnc1`, the Potency is 25.1 µM (active). Turning to `Cc1cccc2c(CCN)c[nH]c12`, the “activity, negative = inhibition” value was -6.67%. Consider `COCCCNC(=S)NC(=O)c1ccccc1`, for which the “activity, negative = inhibition” value is 0.0132%. The same measure, in the same setting: the result for `Cc1ccccc1Nc1nnc(C)c(=O)[nH]1` reads -0.51%.

Consider `CSc1ccccc1NC(=O)c1cc(Cl)sc1Cl`, for which the “activity, negative = inhibition” value is -3.44%.

With `CCOc1cc(-c2cc(-c3ccc(NC(C)=O)cc3)nc(N)c2C#N)ccc1O`, the “activity, negative = inhibition” value was -3.5%. On to `CCNc1c(NS(=O)(=O)c2ccc(C3CCCCC3)cc2)c(=O)oc2ccccc12`, for which the “activity, negative = inhibition” value was -19.3%. Same read-out and setting: the result for `Cc1ccc(NS(=O)(=O)c2ccc(-c3ccc(=O)[nH]n3)o2)c(C)c1` reads 4.34%. As to `CCN(CC)c1ccc(/C=N/Nc2nc(C)cc(C)n2)c(O)c1`, the “activity, negative = inhibition” value is -25.3%.

For the molecule `CCOC(=O)c1cnc2[nH]c3ccccc3n2c1=O`, the “activity, negative = inhibition” value was 2.05%. For the molecule `O=S(=O)(Nc1ccccc1Cl)c1cccc2nsnc12`, the “activity, negative = inhibition” value is -29.6%.

Consider `O=C(CSc1cccc[n+]1[O-])c1ccc(Cl)cc1`, for which the “activity, negative = inhibition” value is -5.54%. For the molecule `COc1cc2ccccc2cc1C(=O)Nc1nc(C)c(C(C)=O)s1`, the “activity, negative = inhibition” value was 0.847%. Consider `Cc1noc(C)c1-c1ccc2ncnc(NCc3ccc4[nH]ccc4c3)c2c1`, for which the “activity, negative = inhibition” value was 0.0751%.

For the molecule `O=C(c1cc(COc2ccc(F)cc2F)on1)N1CCOCC1`, the “activity, negative = inhibition” value was -1.6%.

In the case of `Cc1cnc(NC(=O)c2ccc(Cl)nc2)s1`, the “activity, negative = inhibition” value is -13.5%.

For the molecule `O=C(COc1cccc(Cl)c1)NCc1ccccc1`, the “activity, negative = inhibition” value was 15%. For the molecule `O=c1[nH]c(=S)[nH]c2[nH]c(=S)[nH]c12`, the Potency was 12.6 µM (active). As for `COc1cc(Cl)ccc1OCc1cc(C(=O)N2CC[C@@H]3CCCC[C@H]3C2)no1`, the “activity, negative = inhibition” value was 10.8%. Consider `Cc1cc(Cl)ccc1NC(=S)NCCCN1CCCC1=O`, for which the “activity, negative = inhibition” value was 3.39%. Still for that read-out and setting: the result for `CCCCc1nc(NCc2ccccc2)c(C#N)c2c1CCCC2` reads 0.951%; that for `O=[N+]([O-])c1cccc2ncccc12`, -0.876%.
